The record followed here is PubChem BioAssay (NCI).

The structures appear in SMILES notation. About 83,000 compounds went through this panel and 20% of them were active in at least one assay; those are over-represented in the sample as a whole.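 Results are percent growth after 48 hours of single-concentration exposure. 100 means growth as in untreated cells, lower positive values show inhibition; negative values down to -100 show cell death.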 Activity calls are given as the source filed them. The calls were made as follows: active = growth percent below 10; inactive = the rest.

In the assay the test system is TK-10 renal. The experiment in a line: NCI-60 one-dose screen, 48 h (100 = growth as untreated, 0 = no growth, -100 = all killed). Conditions: 10 µM unless noted.
As for `c1ccc(Cn2cnc3ccc(-c4nc(-c5ccc6c(c5)ncn6C5CCCCC5)cn5ccnc45)cc32)cc1`, the growth is 5.2% (active).

Consider `N/C(=N\C(N)=N\c1nc2ccccc2s1)c1cccc(Cl)c1`, for which the growth is 111% (inactive).

On to `O=C(Cc1ccccc1)NNc1nc(Cl)nc(N2CCN(C(c3ccccc3)c3ccccc3)CC2)n1`, for which the growth was 96% (inactive).

For `CCN(CC)c1ccc(C(=O)c2ccccc2)cc1`, the growth is 97.9% (inactive).

Turning to `O=C(Nc1ncc(Cc2cc(Cl)ccc2Cl)s1)c1cccs1`, the growth is 68.4% (inactive).

On to `COc1cc(C2C3CC4CCCC[C@H]4N3[C@@]3(C(=O)Nc4cc(Cl)ccc43)C2C(=O)c2nc3ccccc3[nH]2)cc(OC)c1OC` (stereo partly drawn), for which the growth was 68.8% (inactive).

As for `CC(=O)[C@@H]1CC[C@]2(C(N)=O)CC[C@]3(C)[C@H](CC[C@@H]4[C@@]5(C)CCCNC(C)(C)[C@@H]5CC[C@]43C)[C@@H]12`, the growth is 120% (inactive).

For `N#C/C(=C\c1ccc([N+](=O)[O-])s1)c1nc2cc(Br)ccc2s1`, the growth was 4.33% (active).

With `Oc1ccc(C(c2ccc(O)cc2)c2ccc(Br)cn2)cc1`, the growth was 4.53% (active).

As for `CCOC(=O)/C(C#N)=C1/NNC(=Nc2cccnc2)S1`, the growth is 102% (inactive).

Regarding `O=S(=O)(NCCCNc1nccc(-c2c(-c3cccc(F)c3)nc3sccn23)n1)c1cccc2ccccc12`, the growth was 71.7% (inactive).

Consider `CCCNC(=O)Oc1ccc(/C(=C(\C)c2ccccc2)c2ccc(OCCCN(C)C)cc2)cc1`, for which the growth is 84.8% (inactive).

`O=C(CSc1nc2sc3c(c2c(=O)n1-c1ccc(Cl)cc1)CCCC3)Nc1nc(-c2cccc(Br)c2)cs1`: the growth is 113% (inactive).
